Source: PubChem (National Center for Advancing Translational Sciences (NCATS))
TDP1 inh: qHTS Assay for Inhibitors of Tyrosyl-DNA Phosphodiesterase (TDP1); recombinant TDP1, AlphaScreen DNA substrate cleavage; Potency, µM (titrated, usually from 130 µM), for inactives: at the highest dose activity change, negative = inhibition, actives largely listed as inhibitors; 350,000 compounds, 0.28% hits; further: potency means the concentration at half of the fitted maximal effect; nearly all actives have a fitted effect of over 40% in size
Target sequence (Q9NUW8 whole entry, looked up): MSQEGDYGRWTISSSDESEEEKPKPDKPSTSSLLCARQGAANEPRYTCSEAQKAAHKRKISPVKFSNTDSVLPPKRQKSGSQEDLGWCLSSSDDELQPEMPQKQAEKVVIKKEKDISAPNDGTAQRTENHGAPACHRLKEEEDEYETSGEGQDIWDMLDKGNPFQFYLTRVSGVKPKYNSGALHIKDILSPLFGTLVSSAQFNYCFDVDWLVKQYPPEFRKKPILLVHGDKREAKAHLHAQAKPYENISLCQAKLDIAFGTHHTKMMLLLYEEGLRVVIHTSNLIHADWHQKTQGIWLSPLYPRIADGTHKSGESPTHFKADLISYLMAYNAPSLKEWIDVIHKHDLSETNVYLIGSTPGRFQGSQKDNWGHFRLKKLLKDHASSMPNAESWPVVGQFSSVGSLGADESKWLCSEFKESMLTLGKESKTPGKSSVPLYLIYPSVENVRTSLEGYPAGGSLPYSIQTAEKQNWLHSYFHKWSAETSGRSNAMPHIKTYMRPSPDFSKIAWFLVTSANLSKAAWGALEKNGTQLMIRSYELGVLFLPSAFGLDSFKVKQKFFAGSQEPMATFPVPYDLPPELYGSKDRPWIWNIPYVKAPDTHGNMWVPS
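E. coli-derived human Tdp1, 1 nM final. Cpd preinc 15 min RT; substrate 15 nM final, 5 min RT; AS bead mix 10 ug/ml final, 10 min RT. Signal loss = tyrosine-FITC cleavage. No-enzyme wells = max signal.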
CtBP-E1A blk: qHTS Assay for Inhibitors of the CtBP/E1A Interaction | AID 651724, 2012 | activity change, % (concentration not given with the values) | AlphaScreen GST-E1A/His-CtBP binding, 1536-well; hits give low values | 340,000 compounds, 0.49% hits; in the data active means activity change below about -65%; inconclusive means mostly about -30% to -63%
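Protein mix (5X: 125 nM each GST-E1A, His-CtBP) was incubated with pinned compound 2 h at 37 deg C in dark, in 50 mM Tris pH 8.0 buffer with 300 mM NaCl. Glutathione donor and nickel acceptor beads followed; AlphaScreen signal read after 1 h.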
TDP1 cell CPT: qHTS for Inhibitors of human tyrosyl-DNA phosphodiesterase 1 (TDP1): qHTS in cells in presence of CPT; 420,000 compounds, 12% hits; chicken DT40 Tdp1-/-;hTDP1 cells + 20 nM CPT, ATP luminescence, 48 h; Potency, µM (doses to about 46.2 µM), for inactives: top-dose activity change, negative = growth inhibition, actives largely listed as inhibitors; further: potency means the concentration at half of the fitted maximal effect; nearly all actives have a fitted effect of over 55% in size
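Cell growth measured by CellTiter-Glo luminescence after a minimum 48 h, 37 C compound exposure with 20 nM CPT in Tdp1-knockout DT40 cells stably expressing hTDP1, seeded 400/well; qHTS titration format.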
DT40 TDP1 no CPT: qHTS for Inhibitors of human tyrosyl-DNA phosphodiesterase 1 (TDP1): qHTS in cells in absence of CPT | DT40 Tdp1-/- hTDP1 cells, no CPT, ATP luminescence, 48 h | Potency, µM (titrated, usually from 46.2 µM), for inactives: at the top dose activity change, negative = growth inhibition, most hits filed as inhibitors | 420,000 compounds, 15% hits | AID 686978, 2013; further: potency means the concentration at half of the fitted maximal effect; nearly all actives have a fitted effect of over 55% in size
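Stably hTDP1-transfected Tdp1-null chicken DT40 cells were treated with library compounds minus camptothecin and grown for at least 48 hr at 37 °C, after which cellular ATP was quantified by luminescence.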
Six1-Eya2 blk: qHTS Assay for Inhibitors of the Six1/Eya2 Interaction | Homeobox protein SIX1 (Homo sapiens) + Protein phosphatase EYA2 (Homo sapiens), … | AlphaScreen GST-Six1/His-Eya2 binding, biochemical; hits give low values | activity change, % (test concentration not listed) | 360,000 compounds, 0.56% hits | AID 651725, 2012; in the data active means activity change below about -65%; inconclusive means mostly about -30% to -63%
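AlphaScreen luminescence read after one hour at 37 °C in darkness. Pin-transferred compounds met GST-Six1 and His-Eya2 protein (5X stock 250 nM/500 nM) plus glutathione donor and Ni-chelate acceptor beads (5X, 50 ug/mL).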
IL1B secr inh: qHTS for Inhibitors of Inflammasome Signaling: IL-1-beta AlphaLISA Primary Screen; THP-1 LPS/ATP IL-1B secretion, AlphaLISA, 16 h; hits give low values; activity change, % at 57.5 µM; 360,000 compounds, 4.7% hits; AID 743279, 2014; in the data active means activity change below about -50%; inconclusive means mostly about -30% to -49%
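THP-1 cells pretreated 1 hr with compounds (up to 57.5 uM final), then stimulated with LPS (250 ng/mL final) plus ATP (1.25 mM final); secreted IL-1B measured by AlphaLISA after 16 hr, decreased signal indicating inhibition.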
* hit, by the source's call; u = inconclusive; x = no result given; [ ] = another dose, or the depositor's remark. Rows were chosen to be rich in hits. Some 18% of all compounds tested hit in one or more screens of this group. Unless noted, the call rests on the fitted dose curve; in most records, active means well fitted curve in the direction sought with a large enough effect; inconclusive means small, poorly fitted or top-dose-only effect, or another doubt; inactive means no such curve, though single readings can be large; an effect the other way counts as inactive or inconclusive. On the % scale 0 is the no-effect control and ±100 the full control effect.

SMILES	TDP1 inh	CtBP-E1A blk	TDP1 cell CPT	DT40 TDP1 no CPT	Six1-Eya2 blk	IL1B secr inh
CCOC1(OCC)OC(c2ccccc2)=C(C#N)C(C=Cc2ccccc2)C1(OCC)OCC (centres undefined)	x	0.3	u	20.6µM*	1.9	-6.0
Cc1ccccc1-n1nc(C)c2cc(C(=O)N3CCN(S(=O)(=O)c4ccccc4)CC3)sc21	0.0%	-1.2	0.8%	-25.9%	3.9	23.2
COc1ccc(CCNC(=O)c2ccc3c(c2)ncn3-c2ccc(C(C)C)cc2)cc1OC	2.8%	x	10.3µM*	18.4µM*	x	x
CCCCC[C@H](C)N1C[C@@H](COCc2ccccc2)Oc2cc(N3CC[C@H](O)C3)ccc2S1(=O)=O	x	-10.0	u	u	1.1	-7.5
Cc1ccc(-c2cnc(-c3ccncc3)o2)cc1	9.5%	-14.3	-28.3%	u	4.5	0.1
O=C(Nc1ccc(C(=O)N2CCCC2)cc1)c1cccc(C(F)(F)F)c1	x	2.7	-14.8%	0.9%	-1.8	-0.3
COc1cccc(-c2cc(C(=O)N3CCOCC3)no2)c1	9.6%	9.9	0.4%	-13.0%	5.3	-1.5
CCc1nn(CC(=O)NCc2cccc(OC)c2)c(=O)c2cc3cc(F)ccc3n12	2.9%	x	u	-29.1%	x	x
CC(C)(C)OC(=O)N1CCC(c2c(C(=O)NCC3CCN(C4CCCC4)C3)cnn2-c2cccc(Cl)c2)CC1 (centres undefined)	3.0%	-3.5	u	u	-4.0	-56.4*
CCN(CC)S(=O)(=O)c1ccc(N2CCCC2)c(NS(=O)(=O)c2ccccc2)c1	1.1%	-8.2	23.1µM*	u	-3.3	14.7
CCCNc1nc2c(c(=O)n(C)c(=O)n2C)n1CC(O)COc1ccccc1 (centres undefined)	0.0%	x	x	x	x	x
O=[N+]([O-])c1ccc(NC(=S)NCc2ccc(F)cc2)cc1	6.2%	-18.3	u	14.6µM*	-7.6	-100.3*
CN(C)c1ccc(C(=N)Cc2ccc3ccccc3n2)cc1	x	1.6	20.6µM*	u	0.4	29.4
CC(C)=CCC/C(C)=C/CNC(=O)C[C@H]1C[C@H](C(=O)N(C(C)C)C(C)C)[C@@]2(C)c3[nH]c4cc(-c5ccco5)ccc4c3CCN2C1=O	2.3%[56.1 µM]	-1.7	u	u	-16.7	-65.2*
CN(CC(=O)NCCc1ccc(S(N)(=O)=O)cc1)CC(=O)Nc1ccc(Cl)c(C(F)(F)F)c1	x	-22.9	13µM*	13µM*	5.5	u
c1ccc(N2CCN(c3nc(-c4ccccn4)nc4ccccc34)CC2)cc1	11.5%	-71.1*	4.11µM*	4.61µM*	-67.3*	-20.7
O=C(Cc1cccc2ccccc12)N/N=C/c1ccc(Sc2nc3ccccc3s2)o1	-2.0%	-11.3	16.4µM*	u	-0.3	55.3
Cc1ccc(S(=O)(=O)NC2(C(F)(F)F)NC(=O)N(Cc3ccccc3)C2=O)cc1 (centres undefined)	3.5%	-3.8	5.7%	0.1%	7.7	-0.5
CCO[C@@H]1OC(C(=O)Nc2ccccc2)=C[C@H](c2ccc(C(F)(F)F)cc2)[C@H]1CCCO	2.6%	1.0	u	u	5.8	-11.8
COC(=O)[C@]1(CC(C)C)N[C@H](c2ccc(-c3ccc(OC)cc3)cc2)[C@@H]2C(=O)N(C)C(=O)[C@@H]21	0.2%	-5.7	u	16.4µM*	-8.4	-1.2
COc1ccc(-c2noc(CCC(=O)Nc3cc(OC)ccc3OC)n2)cc1	4.2%	-8.7	-25.0%	20.6µM*	-14.6	-5.7
Cc1nc2oc3c(NCc4ccccn4)ncnc3c2c2c1COC(C)(C)C2	10.3%	u	-24.4%	u	-18.6	-28.8
CCn1c(=O)c(=O)n(CC)c2cc(N3CCCCC3)c(NC(=O)c3ccc(OC)c(OC)c3)cc21	-2.5%	x	13µM*	9.2µM*	x	x
CC(=O)N1CCN(S(=O)(=O)c2ccc(C)cc2)C1c1ccc(N(C)C)cc1 (centres undefined)	1.0%	-0.7	-25.7%	u	-3.6	10.5
Cc1ccccc1OCC(O)Cn1c(N2CCCCC2)nc2c1c(=O)[nH]c(=O)n2C (centres undefined)	2.9%	-4.7	u	8.2µM*	-3.1	57.4
SMILES	TDP1 inh	CtBP-E1A blk	TDP1 cell CPT	DT40 TDP1 no CPT	Six1-Eya2 blk	IL1B secr inh
COc1cccc(NC(=O)Cn2c(=O)n(CCC(=O)NCCc3ccc(Cl)cc3)c(=O)c3ccccc32)c1	5.5%	x	-20.7%	-28.7%	x	x
CN(CC(=O)Nc1ccccc1C(=O)NC1CC1)Cc1ccc(Cl)s1	-0.3%	6.7	u	u	16.4	-5.7
Cc1ccsc1-c1cc2nc(NCCOc3ccccc3Cl)n(C)c(=O)c2s1	x	9.3	u	u	2.1	-10.4
CC1(C(=O)Nc2ccc(Cl)c(Cl)c2)CCN1C(=O)CCC1CCCC1 (centres undefined)	x	21.6	23.1µM*	23.1µM*	15.3	3.7
O=c1[nH]c2cc3c(cc2cc1C(c1nnnn1CC1CCCO1)N1CCCCCC1)OCCO3 (centres undefined)	3.0%	-1.3	u	14.6µM*	-1.3	-4.3
COc1ccccc1NC(=O)CSc1nnc(-c2cccc(Cl)c2)o1	2.6%	x	-22.1%	-19.5%	x	x
CCOc1ccc(S(=O)(=O)NCc2ccccn2)c(C)c1C	x	7.3	23.1µM*	-17.9%	4.2	47.8
C/C(CCN1CCCc2nc(C)c(C)cc21)=N\O[C@@H](C)CN1CCCCc2nc(C)c(C)cc21	9.0%[21 µM]	x	x	x	x	x
O=C(c1nn(Cc2ccccc2)c(=O)c2ccccc12)N1CCc2ccccc2C1	7.1%	-0.4	-27.3%	16.4µM*	11.2	-23.5
Cc1ccccc1NC(=O)COC(=O)/C=C/c1cn(-c2ccccc2)nc1-c1cccnc1	-5.6%	-5.3	-0.9%	u	0.6	10.3
CCc1cccc(NC(=O)CSc2nnc(-c3cc4occc4n3C)n2-c2ccccc2C)c1	8.7%	x	u	u	x	x
